# Rows were chosen to be rich in hits. Some 4% of all compounds tested hit in one or more screens of this group.
# D1 ag – human D1 receptor agonism | P21728 | AID 504660 | hit rate 1% among 360,000 | activation, % at 2 µM | HEK293 T-REx D1 cells, calcium flux, agonist mode; also: 0% is about no effect
# Target sequence (P21728 whole entry, looked up): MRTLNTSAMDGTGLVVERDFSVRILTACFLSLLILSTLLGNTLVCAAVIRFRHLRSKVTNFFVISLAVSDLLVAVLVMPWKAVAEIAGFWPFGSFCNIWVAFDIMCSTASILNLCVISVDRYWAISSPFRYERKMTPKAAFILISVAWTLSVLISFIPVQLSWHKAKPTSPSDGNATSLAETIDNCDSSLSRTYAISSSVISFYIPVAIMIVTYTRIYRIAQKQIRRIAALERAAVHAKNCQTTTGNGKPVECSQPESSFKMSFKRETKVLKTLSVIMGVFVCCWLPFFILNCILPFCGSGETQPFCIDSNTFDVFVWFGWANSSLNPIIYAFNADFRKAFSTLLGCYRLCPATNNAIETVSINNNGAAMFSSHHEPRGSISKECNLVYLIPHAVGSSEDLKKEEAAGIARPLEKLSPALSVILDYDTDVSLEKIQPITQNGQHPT
#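 Agonism was scored from calcium flux recorded over 180 s (1 read/s) after pintool compound addition, following a 10-cycle baseline. Cells were inducible force-coupled HEK293 TREx D1, plated overnight at 30 C and loaded with no-wash calcium dye.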
# TRHR ag – agonists of human TRH receptor; P34981; TRHR cells, calcium flux fluo-8, FDSS agonist mode; activation, % at 2 µM; hit rate 0.18% among 360,000; AID 493084; also: 0% is about no effect
#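 TRHR-expressing cells, plated overnight in medium with 10% serum, were loaded with fluo-8 calcium dye at room temperature. After a 10 s baseline, library compound was pin-added and calcium release was recorded kinetically (ex 480/em 530) as agonist response.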
# Glioma ERSR ind – induces the endoplasmic reticulum stress response in human glioma cells | Potency, µM, without a hit: top-dose activation, most hits filed as activators | U87-MG GRP78 promoter luciferase reporter, 16 h | hit rate 0.02% among 420,000; active = well fitted activation curve with a large enough effect; also: potency is read from the fitted curve at half-maximal effect; series mostly up to about 76 µM; % of control where 0% means no effect; nearly all actives have a fitted effect of over 35% in size
#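 Stably transfected U87-MG human glioma cells carrying a GRP78-based luminescent sensor were seeded at 1000 cells/well, pin-dosed with compounds and incubated 16 h. Luciferase reagent was then added, and end-point luminescence was read after 10 min at room temperature.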
# D1 antagonist – human D1 dopamine receptor antagonism; P21728; HEK293 TREx D1 cells, calcium flux, dopamine EC80; hits give low values; activity change, negative = inhibition, % at 10 µM; hit rate 3.2% among 360,000; in the data active = activity change below about -30%; also: % is scaled to controls: 0 for no effect and ±100 for the full control effect
#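 Calcium flux readout: force-coupled, inducible Hek293 Trex D1 line, cells induced overnight at 30 C with tetracycline, dye-loaded 30–90 min at RT. Antagonism scored against EC80 dopamine challenge given 180 s after compound.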
# TRHR PAM – allosterically enhances the human TRH receptor. TRHR cells, fluo-8 calcium fluorescence, EC20 TRH enhancement. AID 493056. enhancement, % at 2 µM. hit rate 0.66% among 360,000; in the data active = enhancement above about 30%; also: 0% is about no effect
#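 Enhancer read-out: after compound pinning and an initial kinetic agonist-mode read, an EC20 of TRH (10 nM final) was injected and fluo-8 calcium signal (Ex 480/Em 530) followed at 1 s/cycle for 100 cycles in TRHR-expressing cells.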
# D1 potentiator – human D1 dopamine receptor positive modulation; hit rate 0.036% among 360,000; P21728; HEK293 TREx D1 cells, calcium flux, dopamine EC20 potentiation; potentiation, % at 10 µM; AID 504651; in the data active = potentiation above about 30%; also: 0% is about no effect
# Active calls of the source: *; ? = inconclusive; . = not tested or not shown. Rule as the data show it, unless noted: active = activation above about 30%; inactive = the rest.
SMILES,D1 ag,TRHR ag,Glioma ERSR ind,D1 antagonist,TRHR PAM,D1 potentiator
COc1ccc(C(=O)c2ccc(Br)cc2)c2ccccc12,0.5,-0.1,0.3%,-39.7*,-21.7,-6.1
CCCn1c(=O)c2sccc2n2c(CCCC(=O)NC3CCCCC3)nnc12,2.1,0.0,-2.2%,4.0,-0.1,1.4
CCN(CC)S(=O)(=O)c1ccc2oc(C(=O)NC3CCCc4ccccc43)c(C)c2c1 (configuration not stated),1.7,0.8,-3.6%,-2.9,5.9,-8.6
Cc1nc2c3ccccc3nc(NNC(=O)CCC(=O)N3CCCC(C)C3)n2n1 (configuration not stated),0.4,0.3,-4.2%,-32.9*,1.6,-5.0
COc1ccc(C)cc1NC(=O)Nc1ccc(C(=O)N2CCCC2)cc1,-0.3,-1.4,3.0%,19.1,17.4,-9.4
Cc1cccc(Oc2nc3ccccn3c(=O)c2/C=C(\C#N)C(=O)NC2CCS(=O)(=O)C2)c1 (configuration not stated),1.2,0.2,-1.8%,10.3,-0.5,-4.8
COc1ccc(C(=O)NCC(=O)OCc2ccc(F)cc2Cl)cc1OC,0.5,-0.5,-3.4%,6.8,-0.2,-7.1
CC(=O)N1c2ccccc2C2(C)C(C1(C)C)C2(Cl)Cl (configuration not stated),207.1*,0.9,-5.7%,5.3,28.3,20.9
CCCCN1CCC(CN2C(=S)NC[C@@H]2CC(C)C)CC1,.,.,0.7%,.,.,.
Cc1cccc(C(=O)N2CCC(=O)N(C(COCc3ccccc3)Cc3ccccc3)CC2)c1 (configuration not stated),-1.9,-1.0,-5.8%,5.7,0.8,2.1
COc1ccc(-c2[nH]ncc2CN2CCCC(C(=O)c3ccc(OC)cc3OC)C2)cc1 (configuration not stated),3.5,0.6,1.3%,-30.9*,13.5,-5.5
S=c1[nH]nc(-c2n[nH]c3c2CCC3)n1/N=C/C=C/c1ccco1,0.9,-1.1,-1.5%,-2.6,39.2*,-0.5
CCOC(=O)C[C@H]1c2cc(F)ccc2S(=O)(=O)N1Cc1cc(OC)c(OC)c(OC)c1,.,.,-2.0%,.,.,.
COc1ccccc1N1CCN(C(=O)c2cc(-c3ccc(C)cc3)on2)CC1,1.9,0.0,0.1%,-44.6*,-3.8,-4.3
C/C=C/c1ccc(OCC(=O)Nc2ccncc2)c(OC)c1,9.6,-0.3,7.5%,-24.3,-8.0,-9.4
CC1CCN(C(=O)Cn2cnc3c(cnn3C(C)(C)C)c2=O)CC1,1.7,0.2,0.3%,-5.9,30.0*,-4.2
CCC1CCCCN1C(=O)c1cc(COc2ccc3ncccc3c2)on1 (configuration not stated),12.3,-0.2,-2.2%,-42.0*,-1.2,-4.5
CCN(CC)CCC(c1ccc(N(C)C)cc1)c1c(OC)cc(OC)c2c(-c3ccccc3)cc(=O)oc12 (configuration not stated),39.2*,1.3,-5.5%,-46.8*,2.8,-5.2
CC(C)OC(=O)c1cccc(-c2ccc(C=O)o2)c1,1.0,0.4,-2.9%,-1.2,35.5*,11.1
Cc1ccccc1-n1sc2cc(F)ccc2c1=O,31.6*,2.5,-11.7%,2.1,-9.3,0.2
Cc1ccc(C)c(NC(=O)c2nc(S(=O)(=O)Cc3ccc(F)cc3)ncc2Cl)c1,-0.3,-0.4,-10.5%,-36.6*,-11.9,-2.2
CN(Cc1ccccc1)C(=O)CN(Cc1ccccc1)S(C)(=O)=O,2.6,-0.5,-2.1%,-0.7,7.7,5.6
Cn1cccc1/C=N/NC(=O)c1sc2ccccc2c1Cl,1.5,-0.7,4.8%,4.5,-5.9,-5.0
Cc1ccc(-c2n[nH]c(=S)c3ccccc23)cc1,2.8,-1.4,-0.5%,-34.9*,-7.6,-5.5
COC(=O)c1scc(C)c1NC(=O)/C=C/C(=O)O,2.4,0.2,-4.9%,-47.0*,-1.9,-4.2
SMILES,D1 ag,TRHR ag,Glioma ERSR ind,D1 antagonist,TRHR PAM,D1 potentiator
Cc1ccc(S(=O)(=O)c2nnn3c2nc(NCc2cccs2)c2sccc23)cc1,-1.1,0.0,-2.9%,-24.6,2.6,-1.7
Cc1ccc(OCC(=O)Nc2sc3c(c2C(N)=O)CCCC3)c(C(C)(C)C)c1,-0.6,0.3,.,-38.8*,7.5,-0.5
CN1C(=O)CC(c2ccco2)Sc2ccccc21 (configuration not stated),1.7,-0.5,2.4%,-20.3,35.0*,-4.8
Cc1cc(NC(=O)CSCC(=O)Nc2cc(C(F)(F)F)ccc2N2CCOCC2)no1,0.0,0.1,-3.0%,-13.1,-9.7,-0.5
C/C=C/c1ccc(OCCCCN2CCN(CC)CC2)c(OC)c1,-0.2,-0.4,0.9%,-32.7*,4.9,-3.3
O=C(Nc1nnc(-c2cccnc2)s1)c1cccs1,1.6,0.3,1.6%,5.2,5.3,0.7
Cc1ccc(-c2onc(C)c2C)cc1S(=O)(=O)NC1CCCCC1,4.3,-0.3,-3.8%,-62.5*,-24.6,-7.9
Cc1ccc2nc3sc(C(=O)Nc4ccc(N5CCOCC5)cc4)c(N)c3cc2c1,38.7*,4.3,.,-22.0,0.7,-8.0
COc1cccc2cc(-c3ccnc(=S)[nH]3)oc12,2.8,0.4,.,5.0,-3.3,1.6
COc1ccc(Br)cc1CN1C(=O)NC2(CCCCCC2)C1=O,30.5*,2.5,0.1%,-32.7*,-3.2,.
C#CCOc1ccc(CNC[C@H]2O[C@@H](n3ccc(=O)[nH]c3=O)[C@H](O)[C@@H]2O)cc1,.,.,-3.1%,.,.,.
CC(C)Oc1ccc(CNC(=O)c2ccc(Cn3c(=O)c4cccn4c4cccnc43)cc2)cc1,6.8,0.5,-2.6%,-6.5,-5.7,-6.0
Cc1ccccc1C(=O)Nc1ccnn1C1CCN(C(=O)c2ccoc2)CC1,3.6,0.4,-3.4%,-44.5*,1.0,-4.7
COc1ccc(C2CCCN2CC(O)COc2ccccc2C(C)C)cc1 (configuration not stated),8.9,1.1,-5.3%,-30.2*,12.9,-4.8
COc1cccc(NC(=O)CN(C)C(=O)/C=C/c2cn(Cc3ccccc3)nc2-c2cccnc2)c1,6.2,-0.1,-1.9%,9.8,-0.1,2.8
C=CCC(=O)NC1CC(C)(C)Cc2c1cnn2-c1ccc(C)cc1 (configuration not stated),0.1,-1.0,15.1%,-17.2,-4.9,-9.4
C=CCNC(=O)NC(=O)COC(=O)/C(C#N)=C/c1cc(C)n(CCC(C)C)c1C,3.1,8.7,2.6%,9.9,17.6,1.2
Cc1cc2c(cc1C)NC(CC(=O)Nc1cccc(Cl)c1)C(=O)N2 (configuration not stated),6.5,1.7,0.6%,-17.7,42.7*,0.6
CC1CCN(c2ccc3c(c2)S(=O)(=O)c2cccc(C(=O)NCc4cccc(F)c4)c2C3=O)CC1,188.0*,53.4*,-3.8%,13.0,-1.1,-3.9
COc1ccc(S(N)(=O)=O)cc1C(=O)OCCCOc1ccc(F)cc1,10.7,-0.4,-1.7%,-34.5*,1.1,3.1
CCn1nc(C)cc1C(=O)N1CCCC(C(=O)c2ccc(Oc3ccccc3)cc2)C1 (configuration not stated),5.2,-0.9,-5.3%,-34.7*,9.1,-0.7
C/C(=N\Nc1nc2ccccc2[nH]1)c1ccc(Cl)s1,0.5,0.1,?,2.7,-11.2,-10.8
CCc1nc2c(OCCOC)cccn2c1N(C)C(=O)c1ccc(C)cc1,.,.,-2.8%,.,.,.
COc1ccc(OCC(O)CNCCOc2ccccc2OC)c(C(C)(C)C)c1 (configuration not stated),59.0*,3.2,-8.2%,16.0,3.1,-0.3
Cc1cccc(N2C(=O)N(Cc3ccc(C(C)(C)C)cc3)c3ccccc3S2(=O)=O)c1,1.4,0.7,0.6%,-47.6*,0.2,1.3
